Experimental findings from PubChem BioAssay are described below.

The subject of assay [1] is Plasmodium falciparum Sir2 (PF13_0152, Sir2A). Nature of the assay: pfSir2 binders on small-molecule microarrays, primary screen, biochemical, small-molecule microarray, 635 nm fluorescence (AID 1098).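 Also: score merges spot fluorescence intensity with its signal-to-noise ratio.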 The conditions noted are these: small-molecule microarray binding, fluorescence 635 nm; higher = more signal.
Assay [2] is described as follows: small-molecule microarray binders of probe aDKK1, primary screen, biochemical, biotinylated probe, 635/667 nm fluorescence (AID 1099).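 Also: score merges 667nm spot fluorescence with signal to noise across triplicate slides; reference of the scale not given here.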 The conditions noted are these: higher = more signal.
Assay [3] in a line: small-molecule microarray binders of probe aCHRDL2, primary screen, biochemical, biotinylated probe, 635/667 nm fluorescence (AID 1100). The conditions noted are these: higher = more signal.
Assay [4] can be described thus: splicing luciferase reporter signal modulators, primary screen, spliceosome inhibition project, cell-based, HEK293, splice +/- reporter (AID 1101).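 Also: HEK293 cells carrying a splicing-competent luciferase reporter gene; test concentration not given here.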 The conditions noted are these: luminescence, 24 h, higher = more signal, called active from +8 up or from −8 down.
The target of assay [5] is Fibroblast growth factor 10 (Homo sapiens) (UniProt O15520). Description: FGF10 binders on small-molecule microarrays, primary screen, biochemical, small-molecule microarray, 635 nm fluorescence (AID 1102). The conditions noted are these: FGF10 binding, fluorescence 635 nm, higher = more signal.
The test system of assay [6] is glycogen synthase kinase-3 (GSK3A per assay name; protocol says GSK3B). Nature of the assay: GSK3 binders on small-molecule microarrays, primary screen, biochemical, small-molecule microarray, 635 nm fluorescence, GSK3A (AID 1103). Also: the record names both GSK3A and GSK3B. The conditions noted are these: small-molecule microarray binding, fluorescence 635 nm; higher = more signal.
Assay [7] concerns the target Epidermal growth factor receptor (Homo sapiens) (UniProt P00533). Description: EGFR binders on small-molecule microarrays, primary screen, biochemical, small-molecule microarray, 635 nm fluorescence (AID 1104).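 Also: score merges 667 nm emission intensity with spot signal to noise over triplicate slides.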 The conditions noted are these: EGFR binding, higher = more signal.
The target in assay [8] is Follistatin-related protein 3 (Homo sapiens) (UniProt O95633). Nature of the assay: FSTL3 binders on small-molecule microarrays, primary screen, biochemical, small-molecule microarray, 635 nm fluorescence (AID 1105).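 Also: score merges emission near 667 nm and signal to noise per printed spot across three slides.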 The conditions noted are these: FSTL3 binding, higher = more signal.
Assay [9] addresses Dickkopf-related protein 1 (Homo sapiens) (UniProt O94907). Description: DKK1 binders on small-molecule microarrays, primary screen, biochemical, small-molecule microarray, 635 nm fluorescence scan (AID 1106).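 Also: score merges emission near 667 nm with signal to noise over three replicate slides.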 The conditions noted are these: DKK1 binding, higher = more signal.
In assay [10] the test system is Inhibin beta A chain (activin A). Nature of the assay: INHBA (activin A) binders on microarrays, primary screen, biochemical, small-molecule microarray, 635 nm fluorescence scan (AID 1107).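 Also: mouse activin A protein probed at 4.33 µg/mL on printed slides; score merges bound-protein fluorescence near 667 nm with spot signal-to-noise.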 The conditions noted are these: small-molecule microarray binding, higher = more signal.

The source made the active and inactive calls.

Sequence of Fibroblast growth factor 10 (Homo sapiens) (O15520 whole entry, looked up): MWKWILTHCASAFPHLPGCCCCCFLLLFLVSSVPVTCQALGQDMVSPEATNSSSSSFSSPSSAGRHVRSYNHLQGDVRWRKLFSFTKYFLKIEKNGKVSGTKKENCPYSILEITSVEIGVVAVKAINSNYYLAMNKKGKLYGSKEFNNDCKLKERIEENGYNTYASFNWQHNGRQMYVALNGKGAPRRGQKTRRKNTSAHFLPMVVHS
Sequence of Epidermal growth factor receptor (Homo sapiens) (P00533 whole entry, looked up): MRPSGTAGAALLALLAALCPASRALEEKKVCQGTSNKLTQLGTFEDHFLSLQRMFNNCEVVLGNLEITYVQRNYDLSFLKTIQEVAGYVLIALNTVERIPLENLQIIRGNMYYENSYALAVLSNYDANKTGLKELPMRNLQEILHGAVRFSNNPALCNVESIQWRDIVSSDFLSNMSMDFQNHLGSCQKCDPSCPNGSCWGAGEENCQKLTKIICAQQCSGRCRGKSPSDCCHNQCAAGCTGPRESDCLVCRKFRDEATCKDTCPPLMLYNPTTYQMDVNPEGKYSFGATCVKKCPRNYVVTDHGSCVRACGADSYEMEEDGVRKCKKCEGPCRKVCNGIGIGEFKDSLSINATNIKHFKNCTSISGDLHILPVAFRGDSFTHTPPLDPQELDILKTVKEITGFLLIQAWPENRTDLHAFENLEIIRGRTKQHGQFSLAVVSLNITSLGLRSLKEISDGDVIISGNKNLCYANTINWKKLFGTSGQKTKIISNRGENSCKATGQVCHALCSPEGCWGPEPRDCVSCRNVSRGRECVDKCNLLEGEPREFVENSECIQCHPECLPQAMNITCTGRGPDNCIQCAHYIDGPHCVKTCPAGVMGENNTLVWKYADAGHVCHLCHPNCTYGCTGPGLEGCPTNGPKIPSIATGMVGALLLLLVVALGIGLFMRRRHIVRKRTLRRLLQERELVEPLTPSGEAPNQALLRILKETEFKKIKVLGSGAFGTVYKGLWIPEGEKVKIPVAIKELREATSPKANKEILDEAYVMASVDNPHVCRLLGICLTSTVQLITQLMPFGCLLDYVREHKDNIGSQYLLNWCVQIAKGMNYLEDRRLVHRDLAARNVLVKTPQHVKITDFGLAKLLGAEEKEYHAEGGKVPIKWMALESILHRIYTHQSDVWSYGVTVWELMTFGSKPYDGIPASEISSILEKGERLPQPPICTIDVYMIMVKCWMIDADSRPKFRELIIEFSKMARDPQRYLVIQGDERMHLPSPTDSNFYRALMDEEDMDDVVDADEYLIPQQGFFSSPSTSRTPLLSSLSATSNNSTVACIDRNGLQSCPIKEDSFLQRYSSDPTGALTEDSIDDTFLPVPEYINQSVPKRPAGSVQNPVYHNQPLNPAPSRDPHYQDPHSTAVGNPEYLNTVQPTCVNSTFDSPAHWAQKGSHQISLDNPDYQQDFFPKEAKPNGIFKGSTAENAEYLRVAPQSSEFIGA
Sequence of Dickkopf-related protein 1 (Homo sapiens) (O94907 whole entry, looked up): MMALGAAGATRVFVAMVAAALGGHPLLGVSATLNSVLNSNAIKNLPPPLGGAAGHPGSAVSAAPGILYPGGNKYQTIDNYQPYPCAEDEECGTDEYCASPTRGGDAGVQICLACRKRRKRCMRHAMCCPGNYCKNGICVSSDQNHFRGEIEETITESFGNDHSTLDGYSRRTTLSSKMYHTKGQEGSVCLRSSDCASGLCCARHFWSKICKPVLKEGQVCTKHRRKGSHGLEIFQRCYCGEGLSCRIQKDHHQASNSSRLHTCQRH
Sequence of Follistatin-related protein 3 (Homo sapiens) (O95633 whole entry, looked up): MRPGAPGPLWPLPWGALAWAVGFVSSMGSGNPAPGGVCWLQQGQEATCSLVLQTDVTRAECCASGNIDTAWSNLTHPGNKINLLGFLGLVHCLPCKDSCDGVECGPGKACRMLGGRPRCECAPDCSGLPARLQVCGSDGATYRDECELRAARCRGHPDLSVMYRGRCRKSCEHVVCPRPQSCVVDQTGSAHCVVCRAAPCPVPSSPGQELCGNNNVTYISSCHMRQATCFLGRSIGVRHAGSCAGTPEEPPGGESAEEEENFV

With `CC1CC/C=C\[C@H]2OC34C=CCN(Cc5ccccc5)C(=O)[C@H]3N(C(CO)C(C)C)C(=O)[C@@H]4C2C(=O)O1` (stereo not given in full), the composite z-score in assay [1] was 0.659; in assay [2], -0.239; in assay [3] it was 0.146; in assay [5], -0.871; in assay [6] it was -0.484; in [7], -0.471. The composite z-score in [8] was -0.902; in assay [9], -0.415; in assay [10] it was 1.09. For the same compound, the z-score in [4] is -0.124 (inactive).

For the compound `NC(=O)NCC#Cc1ccc2c(c1)[C@]1(C(=O)N2)[C@H](c2ccccc2OCCO)N2[C@H](c3ccccc3)[C@H](c3ccccc3)OC(=O)[C@H]2[C@@H]1C(=O)NC[C@H](O)c1ccccc1`, the composite z-score is 0.342 in assay [1]; -0.224 in assay [2]; 0.699 in [3]; -0.491 in assay [5]; -0.659 in assay [6]; -0.895 in [7]. The composite z-score was -0.355 in assay [8], -0.548 in assay [9] and 0.472 in assay [10]. For the same compound, the z-score in assay [4] was -1.14 (inactive).

As for `CCOC(=O)C[C@H]1[C@H](OC(=O)c2ccc(C(=O)c3ccccc3)cc2)[C@@H](NC(=O)C2CCCCC2)c2cc(OCCCO)ccc2N1C(=O)c1ccc2ccccc2n1`, the composite z-score in assay [1] is 0.698; in assay [2], -0.0699; in [3], -0.125; in [5], 0.839; in assay [6] it was 0.432; in [7] it was 0.34. Further, the results for the composite z-score in assay [8], in [9] and in assay [10] were 1.03, 0.595 and 0.456, respectively. Moreover, the z-score in [4] was 0.112 (inactive).

With `CCOC(=O)C[C@H]1[C@H](OC(=O)c2ccccc2-c2ccccc2)[C@@H](NC(=O)c2ccc3ccccc3n2)c2cc(OCCCO)ccc2N1C(=O)Cc1ccc(OC)cc1`, the composite z-score in assay [1] is -0.235; in assay [2], 0.0006; in assay [3], -0.302; in assay [5] it was 0.463; in [6], 0.0131; in assay [7] it was 0.238. Moreover, the composite z-score in assay [8] came to 0.176; in assay [9], 0.0349; in assay [10], 0.711. In addition, the z-score in [4] is -0.378 (inactive).

For the compound `COC(=O)C1=CC(CCCO)=CC(c2cccs2)N(C)C=C1C(=O)OC` (stereo not given), the composite z-score in assay [1] was 1.52; in [2], 0.122; in [3], 0.187; in assay [5], -0.604; in [6] it was -1.39; in assay [7] it was -0.904. In addition, the composite z-score in assay [8] is 0.0507; in [9], -0.442; in [10], 0.788. The z-score in [4] is 0.844 (inactive).

As to `C=C(COC)/C(=C/C[C@H](OC(=O)c1ccncc1)c1ccc(CO)o1)c1cnc2ccccc2c1`, the composite z-score in assay [1] was 0.296; in [2], -0.155; in assay [3] it was -0.137; in [5], 1.12; in assay [6] it was 0.986; in assay [7] it was 0.387. In addition, the values for the composite z-score in [8], in assay [9] and in assay [10] were 1.34, 0.348 and 1.81, respectively. Besides, the z-score in assay [4] is 0.801 (inactive).

For `O=C1N(CCS(=O)(=O)c2ccccc2)c2ccccc2[C@H]2OC(c3ccc(OCCCO)cc3)=N[C@@]12Cc1ccccc1`, the composite z-score in assay [1] was determined as 1.29; in assay [2], 1.1; in assay [3], 1.08; in assay [5] it was 0.896; in assay [6] it was 1.05; in [7] it was 1.03. The composite z-score in assay [8] turned out to be 1.1; in [9], 1.04; in assay [10], 1.04. For the same compound, the z-score in [4] was -1.49 (inactive).

In the case of `[N-]=[N+]=Nc1ccccc1C[C@]1(C(=O)O)COC(c2ccc(OCCCO)cc2)=N1`, the composite z-score was 1.15 in assay [1]; 0.336 in [2]; 0.829 in [3]; -0.51 in assay [5]; -1.1 in assay [6]; -0.473 in assay [7]. The composite z-score in assay [8] was -0.543; in assay [9], -0.885; in assay [10] it was 0.764. Moreover, the z-score in assay [4] was -1.08 (inactive).

In the case of `COCCOC(=O)N1C(=O)[C@@]2(c3cc(C#CCC(C(=O)OC)C(=O)OC)ccc31)[C@H](c1ccc(OCCO)cc1)N1[C@H](c3ccccc3)[C@H](c3ccccc3)OC(=O)[C@H]1[C@@H]2C(=O)N1CCc2cc(OC)c(OC)cc2C1`, the composite z-score in assay [1] was 0.752; in assay [2], 0.258; in assay [3] it was 0.0031; in [5] it was 1.4; in assay [6] it was 1.31; in assay [7], 0.76. Moreover, the composite z-score in assay [8] worked out at 1.28; in assay [9], 0.411; in [10], 0.622. In addition, the z-score in assay [4] is 0.414 (inactive).

With `CC(C)N1C(=O)C[C@@](C(=O)NC2CC2)(c2ccc([N+](=O)[O-])cc2)[C@H]1c1ccc(CO)cc1`, the composite z-score is -0.66 in assay [1]; 0.34 in [2]; 0.993 in [3]; -0.576 in [5]; -0.3 in assay [6]; -1.18 in assay [7]. Further, the composite z-score was -1.1 in [8], -0.674 in [9] and -1.48 in [10]. In addition, the z-score in assay [4] is -1.34 (inactive).

`CC1CC/C=C\[C@H]2OC34C=CCN(C(C)C)C(=O)[C@H]3N(CCO)C(=O)[C@@H]4C2C(=O)O1` (stereo not given in full): the composite z-score in assay [1] is 0.501; in assay [2], -0.163; in [3], 0.701; in [5] it was -0.309; in assay [6], -0.979; in assay [7], -1.29. In addition, the figures for the composite z-score in [8], in assay [9] and in assay [10] were -1.28, -1.28 and -0.372, respectively. Also, the z-score in assay [4] is 0.459 (inactive).
